# Source: PubChem BioAssay (Broad Institute)
# aSyn UTR act = Activators via SNCA 5'UTR binding, MLPCN; alpha-synuclein 5'UTR reporter, activators screen; activity score, % (tested at 7.5 µM), hits read low; 7.1% of 300,000 active; in the data active = activity score below about -60%
# An asterisk follows results filed as active. Only a sample is shown.
SMILES,aSyn UTR act
CCCC(=O)N/C(N)=N/c1nc2ccccc2o1,-121.5*
Cc1ccc(-n2nc(C)c(NC(=O)CCl)c2C)cc1,-146.4*
CC(=O)Oc1ccc(-c2csc(Nc3cccc(C)n3)n2)cc1,-250.1*
CSc1ccc2c(c1)C(N1CCN(C)CC1)Cc1ccc(F)cc1S2 (stereo unspecified),57.5
CCOC(=O)c1sc(NC(=O)/C=C/c2ccccc2)nc1C,-94.5*
NC(=O)c1ccccc1NC(=O)/C=C/c1ccc(Cl)cc1,-109.5*
CSc1nc2ccc(NC(=O)c3ccc(=O)n(C)n3)cc2s1,-69.7*
O=C(N/N=C/c1ccc(Cl)cc1)C1CC12CCC2 (stereo unspecified),-109.8*
Cc1ccc(C)c(NC(=O)N2CCc3ccccc3C2)c1,-66.9*
O=[N+]([O-])c1cccc(-c2nc3ccc([N+](=O)[O-])cc3[nH]2)c1,-142.3*
CCOc1ccc2nc(/N=C/c3c(C)[nH]n(-c4ccc(C)cc4)c3=O)sc2c1,-143.0*
Cc1ccc(-n2nc3ccc(NC(=O)/C=C/c4ccco4)cc3n2)cc1,-201.8*
O=C(/C=C/c1ccc(Cl)c(Cl)c1)Nc1cccnc1,-101.5*
O=C(Nc1ccccn1)c1ccc(S(=O)(=O)N2CCCCCC2)cc1,-86.6*
Cc1c(C(=O)NCCCN2CCOCC2)oc2c1C1(CCC2)SCCS1,-70.0*
Nc1cc(C2CCCC2)nn1-c1ccccc1,-128.0*
COc1ccc(/C=N/Nc2nnc(-c3ncc[nH]3)c3ccccc23)cc1,-203.1*
Cc1ccc(/C=N/NC(=O)c2ccccn2)o1,-74.3*
CCSc1ncnc2c1sc1nc3c(cc12)COC(C)(C)C3,-123.5*
Cc1ccc(/C(N)=N/OC(=O)N2CCOCC2)cc1,-61.8*
O=C(COc1ccccc1)Nc1nnc(-c2ccc3c(c2)CCCC3)o1,-95.0*
CC(=O)Cn1ncc(Br)c(Br)c1=O,-87.4*
O=C(N/N=C/c1ccc([N+](=O)[O-])s1)c1ccncc1,-63.7*
CCn1c(O)c(C=Nc2ccccc2)sc1=S,-153.3*
O=c1oc2cc(OCc3c(F)cccc3Cl)ccc2cc1-c1ccccn1,-107.4*
SMILES,aSyn UTR act
CC(/C=N/NC(=O)c1cnccn1)=C\c1ccco1,-116.7*
C=CCn1cccc(C(=O)Nc2ccc(Cl)cc2)c1=O,-140.9*
Nc1ccccc1N=Cc1ccc(-c2cccc(Cl)c2)o1,-145.1*
O=C(Cc1noc2ccccc12)Nc1ccccn1,-89.1*
CC1CCCCN1C(=O)CSc1nnc(-c2ccccc2F)o1 (stereo unspecified),-84.1*
c1ccc(/N=C2\N=C(Nc3ccccn3)c3ccccc32)nc1,57.1
O=C(Nc1ccc(N2CCOCC2)c(Cl)c1)C1CCCCC1,-68.6*
CNC(=S)Nc1ccc(-c2nc3ccc(C)cc3s2)cc1,-90.6*
COc1ccc(NC(=O)c2ccco2)c(OC)c1,-128.3*
Cc1cccc(Nc2nc(-c3ccccc3)c(C(=O)Nc3cccnc3)s2)c1,-142.9*
Cc1c(/N=C(\[O-])Nc2ccc(Br)cc2)sn[n+]1C,89.3
O=C1N=C(N2CCCCC2)S/C1=C\c1cn[nH]c1-c1ccccc1,-78.1*
O=C(Nc1ccccc1)NC1CCCCC1,-66.4*
COc1cccc(CNc2ccc(F)c(Cl)c2)c1O,-183.8*
COc1ccc(-c2nnc(SCc3ccccn3)n2C)cc1,-66.8*
Brc1ccc2nc(CSc3ncn[nH]3)cn2c1,-68.2*
O=C(COc1ccc2c(c1)OCO2)Nc1ccccc1F,-97.9*
Oc1ccc(Nc2nc(-c3ccc4ccccc4c3)cs2)cc1,-210.0*
Oc1ccc(C=Nc2ccccc2-c2nc3ccccc3[nH]2)cc1,-142.0*
COCCC1CCCCN1C(=O)c1cc(COc2cccc(C(C)=O)c2)on1 (stereo unspecified),-95.8*
O=C(Cc1ccccc1)Nc1ccc(CN2CCOCC2)cc1,-86.7*
O=C(Cn1ncc(Cl)c(Cl)c1=O)N1CCc2ccccc21,134.7
CC(=O)c1ccc(NC(=O)c2ccc([N+](=O)[O-])o2)cc1,-355.4*
C=C(C)CN(CC)C(=O)CCc1nnc(CCCc2ccccc2)o1,-150.1*
COc1cc(OC)cc(C(=O)NNC(=O)c2ccccn2)c1,72.7
O=C(Nc1cccc([N+](=O)[O-])c1)Nc1ccc2c(c1)CCC2,-105.0*
CCOC(=O)C(C)Oc1cccc2c(=O)n(CC(=O)NCc3ccc(F)cc3)ccc12 (stereo unspecified),68.2
Cc1nc2ccccn2c1C(=O)N/N=C/c1ccc([N+](=O)[O-])o1,-81.4*
CCC(=O)c1ccc(OCc2ccc(C#N)cc2)cc1,-112.2*
O=c1cnc2ccccc2n1Cc1ccc(Br)cc1,-65.0*
